Measurements: PubChem BioAssay (Tox21)
Activity calls are given as the source filed them. Unless noted, the call rests on the fitted dose curve; in most records, active means well fitted curve in the direction sought with a large enough effect in the repeat runs; inconclusive means weak or mixed curves; inactive means no such curve, though single readings can be large; an effect the other way counts as inactive or inconclusive.

Columns and labels:
[1] = qHTS assay for small molecules that induce genotoxicity in human embryonic kidney cells expressing luciferase-tagged ATAD5 (AID 651632); further: nearly all actives have a fitted effect of over 15% in size; further: potency means the concentration at half of the fitted maximal effect
Procedure, shortened: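 HEK293T cells carrying a luciferase reporter tagged to ATAD5 were exposed to compound or DMSO vehicle for 16 hr at 37C, 5% CO2. Amplite was added, and after 30 min at room temperature luciferase activity was read as a marker of ATAD5 induction.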

[2] = qHTS assay for small molecule agonists of the p53 signaling pathway - cell viability (AID 651633; calls by dose curve; further: nearly all actives have a fitted effect of over 30% in size; further: potency means the concentration at half of the fitted maximal effect)
Procedure, shortened: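 p53RE-bla cells were treated with compound for 16 hours at 37 C. Cytotoxicity was then measured as CellTiter-Glo luminescence after 30 min at room temperature.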

[3] = qHTS assay for small molecules that induce genotoxicity in human embryonic kidney cells expressing luciferase-tagged ATAD5 - cell viability (AID 651634; calls by dose curve; further: nearly all actives have a fitted effect of over 25% in size; further: potency means the concentration at half of the fitted maximal effect)
Procedure, shortened: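 HEK293T cells expressing luciferase-tagged ATAD5 were exposed to compound or DMSO for 15.5 hr at 37C, 5% CO2. Viability was then read as live-cell protease activity by CellTiter-Fluor fluorescence after 30 min at 37C.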

[4] = qHTS assay for small molecule disruptors of the mitochondrial membrane potential - cell viability (AID 720634; calls by dose curve; further: nearly all actives have a fitted effect of over 20% in size; further: potency means the concentration at half of the fitted maximal effect)
Procedure, shortened: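 HepG2 cells seeded overnight at 37 C, then exposed to compound or DMSO for 1 hr at 37 C, 5% CO2. m-MPI dye added, then CellTiter-Glo for 30 min at room temperature; viability read as ATP luminescence.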

[5] = qHTS assay to test for compound auto fluorescence at 590 nm (red) in HepG2 cells (AID 720674)
Procedure, shortened: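 Fluorescence at 590 nm emission following 540 nm excitation was recorded from HepG2 wells one hour after compound transfer, with DMSO-only wells as vehicle and Rose Bengal sodium equivalency as the scale.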

[6] = qHTS assay to test for compound auto fluorescence at 535 nm (green) in HepG2 cells (AID 720675)
[7] = qHTS assay to test for compound auto fluorescence at 460 nm (blue) in HEK293 cells (AID 720678)
Procedure, shortened: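 Blue-channel (Ex/Em 405/460 nm) intensity measured in HEK293 cultures after overnight compound exposure at 37C; signal expressed relative to triamterene. Cells plated 2,000 per well in 10% dialyzed FBS medium and allowed 4-5 hr to attach.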

[8] = qHTS assay to test for compound auto fluorescence at 590 nm (red) in HEK293 cells (AID 720679)
Procedure, shortened: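 Red-channel autofluorescence (Ex/Em 540/590 nm; Rose Bengal sodium reference) was measured after overnight 37C, 5% CO2 exposure of attached HEK293 cells, 2,000 per well in medium with 10% dialyzed FBS.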

[9] = qHTS assay to test for compound auto fluorescence at 535 nm (green) in HEK293 cells (AID 720680)
[10] = qHTS assay to test for compound auto fluorescence at 460 nm (blue) in HEK293 cell free culture (AID 720681)
Procedure, shortened: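 Compounds were added to cell-free DMEM with 10% FBS and fluorescence read directly. The blue channel used 405 nm excitation and 460 nm emission, with triamterene as the reference fluorophore.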

[11] = qHTS assay to test for compound auto fluorescence at 535 nm (green) in HEK293 cell free culture (AID 720682)
Procedure, shortened: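 Compounds were pin-transferred into cell-free DMEM with 10% FBS, and green fluorescence was read at excitation 485 nm and emission 535 nm. Intensities were expressed as fluorescein-equivalent values.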

[12] = qHTS assay to test for compound auto fluorescence at 590 nm (red) in HEK293 cell free culture (AID 720683)
Procedure, shortened: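 Cell-free wells of DMEM with 10% FBS received compound, and intrinsic fluorescence was read at excitation/emission 540/590 nm. Values expressed as equivalence to Rose Bengal sodium.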

[13] = qHTS assay to test for compound auto fluorescence at 590 nm (red) in HepG2 cell free culture (AID 720684)
Procedure, shortened: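 Compound was pinned into wells holding MEM with 10% FBS and no cells, and red fluorescence was read at Ex/Em 540/590 nm. Signal is expressed as auto fluorescence equivalency relative to Rose Bengal sodium.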

[14] = qHTS assay to test for compound auto fluorescence at 460 nm (blue) in HepG2 cell free culture (AID 720685)
Procedure, shortened: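 Compound (23 nL) or DMSO pinned into cell-free MEM with 10% FBS; blue fluorescence read at 405/460 nm excitation/emission, expressed as auto-fluorescence equivalency to triamterene.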

[15] = qHTS assay to test for compound auto fluorescence at 535 nm (green) in HepG2 cell free culture (AID 720686)
[16] = qHTS assay to test for compound auto fluorescence at 460 nm (blue) in HepG2 cells (AID 720687)
Procedure, shortened: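 HepG2 cells in MEM with 10% FBS, attached overnight at 37 C, were exposed to compound or DMSO for 1 hr at 37 C, 5% CO2. Blue fluorescence was read at 405/460 nm, with triamterene as reference fluorophore.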

[17] = biological target: Glucocorticoid receptor (Homo sapiens) (UniProt P04150); assay: qHTS assay to identify small molecule agonists of the glucocorticoid receptor (GR) signaling pathway (AID 720691; active means well fitted activation curve with a large enough effect in the signal ratio in the repeat runs, not every such curve was filed as active; inconclusive means weak or mixed curves, or effect the other way; inactive means no such curve, though single readings can be large or run the other way; the % refers to the signal ratio; further: potency means the concentration at half of the fitted maximal effect); conditions: GR-bla HeLa, beta-lactamase reporter ratio, 18 h; activation: at 62.4 µM (top of the series)
Procedure, shortened: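 GR-bla HeLa cells (beta-lactamase reporter under glucocorticoid response element) were plated 4 h at 37 C/5% CO2, given compounds in DMSO, and incubated 18 h at 37 C. LiveBLAzer B/G FRET substrate was added for 2 h at room temperature, then fluorescence intensity read.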

[18] = biological target: Glucocorticoid receptor (Homo sapiens) (UniProt P04150); assay: qHTS assay to identify small molecule antagonists of the glucocorticoid receptor (GR) signaling pathway (AID 720692; active means well fitted inhibition curve with a large enough effect in the signal ratio in the repeat runs, not every such curve was filed as active; inconclusive means weak or mixed curves, or effect the other way; inactive means no such curve, though single readings can be large or run the other way; the % refers to the signal ratio; further: potency means the concentration at half of the fitted maximal effect)
Procedure, shortened: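 GR-bla HeLa cells (beta-lactamase reporter under glucocorticoid response element) were pre-plated 4 h at 37 C, treated with compounds plus 5 nM dexamethasone (final) for 18 h, then read by LiveBLAzer B/G FRET fluorescence after 2 h.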

[19] = qHTS assay for small molecule disruptors of the mitochondrial membrane potential (AID 720635); further: potency means the concentration at half of the fitted maximal effect
Procedure, shortened: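 HepG2 cells exposed to compound 1 hr at 37C, then Mito-MPS dye 30 min. Ratio read of aggregate (540/590 nm) versus monomer (490/535 nm) fluorescence.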

Measured: Potency

Glucocorticoid receptor (Homo sapiens), sequence (P04150 whole entry, looked up): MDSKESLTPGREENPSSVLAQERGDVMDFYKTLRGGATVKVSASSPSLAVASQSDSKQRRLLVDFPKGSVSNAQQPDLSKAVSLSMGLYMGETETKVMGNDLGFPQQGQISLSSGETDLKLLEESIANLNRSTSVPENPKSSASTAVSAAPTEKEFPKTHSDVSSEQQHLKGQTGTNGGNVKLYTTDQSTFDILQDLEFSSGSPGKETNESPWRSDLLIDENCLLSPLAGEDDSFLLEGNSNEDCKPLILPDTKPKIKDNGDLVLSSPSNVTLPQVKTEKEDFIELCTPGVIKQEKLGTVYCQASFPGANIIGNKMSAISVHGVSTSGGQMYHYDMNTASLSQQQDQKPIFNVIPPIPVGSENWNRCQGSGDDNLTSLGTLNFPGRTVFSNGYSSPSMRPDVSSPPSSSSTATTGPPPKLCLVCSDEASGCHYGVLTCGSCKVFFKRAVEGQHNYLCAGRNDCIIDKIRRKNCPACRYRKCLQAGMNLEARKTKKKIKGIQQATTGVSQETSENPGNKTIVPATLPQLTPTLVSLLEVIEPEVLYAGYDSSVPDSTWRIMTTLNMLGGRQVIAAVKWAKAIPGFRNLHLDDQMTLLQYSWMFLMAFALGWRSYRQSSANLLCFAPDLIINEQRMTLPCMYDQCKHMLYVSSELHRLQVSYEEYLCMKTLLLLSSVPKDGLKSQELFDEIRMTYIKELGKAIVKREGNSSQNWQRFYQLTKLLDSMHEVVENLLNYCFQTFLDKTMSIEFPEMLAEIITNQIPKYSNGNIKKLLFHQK

CC(C)(CO)[C@@H](O)C(=O)NCCCC(=O)O
not listed: [19]
inactive: all other assays above

NNc1nnc(Cc2ccncc2)c2ccccc12
not listed: [19]
inactive: all other assays above

CC1C(=O)CC2C3(C)CCC2(C(C)C(=O)O)C(=O)C13 (stereo unspecified)
not listed: [14] | [19]
inactive: all other assays above

COC(=O)CC[C@H](N)C(=O)O
not listed: [17] | [19]
inactive: all other assays above

COc1ccc(C(=O)Nc2ccccc2CCC2CCCCN2C)cc1 (stereo unspecified)
not listed: [19]
inactive: all other assays above

C/C1=C2N=C(/C=C3N=C(/C(C)=C4\[N-]C(C(CC(N)=O)C4(C)CCC(=O)NCC(C)OP(=O)([O-])OC4C(CO)OC(n5cnc6cc(C)c(C)cc65)C4O)C4(C)N=C1C(CCC(N)=O)C4(C)CC(N)=O)C(CCC(N)=O)C\3(C)C)C(CCC(N)=O)C/2(C)CC(N)=O.[CH3-].[Co+3] (stereo unspecified)
active: [3] 23.7 µM
not listed: [19]
inactive: all other assays above

C[C@H](CCCC(C)(C)O)[C@H]1CC[C@H]2[C@@H]3CC=C4C[C@@H](O)CC[C@]4(C)[C@H]3CC[C@]12C
not listed: [18] | [19]
inactive: all other assays above

N[C@H](CC(=O)O)C(=O)O
not listed: [18] | [19]
inactive: all other assays above

Cc1cc(C)c(NC(=O)C[C@H](CC(=O)O)c2cccc3ccccc23)c(C(=O)N2CCC3(CCCC3)CC2)c1
active: [18] 10.7 µM
not listed: [19]
inactive: all other assays above

CO/N=C(\C(=O)N[C@@H]1C(=O)N2C(C(=O)O)=C(CSc3nnnn3C)CS[C@H]12)c1csc(N)n1
not listed: [19]
inactive: all other assays above

CN(C)C(=O)CCSC(SCCC(=O)O)c1cccc(/C=C/c2ccc3ccc(Cl)cc3n2)c1 (stereo unspecified)
active: [1] 4.73 µM | [2] 29.8 µM | [3] 23.7 µM | [4] 29.8 µM | [18] 8.49 µM
not listed: [19]
inactive: all other assays above

[O]=[Bi][O]C(=O)[O][Bi]=[O]
not listed: [19]
inactive: all other assays above

C[C@]12CCC(=O)C=C1CC[C@@H]1[C@@H]2[C@@H](O)C[C@@]2(C)[C@H]1CC[C@]2(O)C(=O)COP(=O)(O)O
active: [17] 0.674 µM [inconclusive]
not listed: [18] | [19]
inactive: all other assays above

CC(O)[C@@H]1NC(=O)[C@H](Cc2ccccc2)NC(=O)[C@H](C(C)O)NC(=O)[C@H](CCCCN)NC(=O)[C@H](Cc2c[nH]c3ccccc23)NC(=O)[C@H](Cc2ccccc2)NC(=O)[C@H](Cc2ccccc2)NC(=O)[C@H](CC(N)=O)NC(=O)[C@H](CCCCN)NC(=O)[C@@H](NC(=O)CNC(=O)[C@H](C)N)CSSC[C@@H](C(=O)O)NC(=O)[C@H](CO)NC1=O (stereo partly specified)
not listed: [17] | [18] | [19]
inactive: all other assays above

CN1CCC(OC(=O)C(Oc2ccc(Cl)cc2)Oc2ccc(Cl)cc2)CC1
not listed: [6] | [18] | [19]
inactive: all other assays above

CCCc1nc(C(C)(C)O)c(C(=O)OCc2oc(=O)oc2C)n1Cc1ccc(-c2ccccc2-c2nn[nH]n2)cc1
not listed: [4] | [17] | [18]
inactive: all other assays above

C[C@H](CSC(=O)c1ccccc1)C(=O)N1C[C@@H](Sc2ccccc2)C[C@H]1C(=O)O
not listed: [14] | [19]
inactive: all other assays above

CC(C)NCC(O)COc1ccccc1-n1cccc1 (stereo unspecified)
not listed: [4] | [18] | [19]
inactive: all other assays above

CC1=C(/C=C/C(C)=C/C=C/C(C)=C/C(=O)Oc2c(C)c(C)c3c(c2C)CC[C@@](C)(CCC[C@H](C)CCC[C@H](C)CCCC(C)C)O3)C(C)(C)CCC1
not listed: [4] | [17] | [18]
inactive: all other assays above

CN1CCC(CN2c3ccccc3Sc3ccccc32)C1 (stereo unspecified)
not listed: [4] | [17] | [18] | [19]
inactive: all other assays above

C[C@H](/C=C/[C@H](C)C(C)(C)O)[C@H]1CC[C@H]2/C(=C/C=C3C[C@@H](O)C[C@H](O)C3)CCC[C@]12C
active: [2] 8.41 µM
not listed: [10] | [18] | [19]
inactive: all other assays above

CC(C)N1CCN(c2ccc(OC[C@H]3CO[C@](Cn4cncn4)(c4ccc(Cl)cc4Cl)O3)cc2)CC1
active: [2] 11.4 µM
not listed: [6] | [14] | [17] | [18] | [19]
inactive: all other assays above

O=C1/C(=C\c2cccs2)CCC/C1=C\c1cccs1
active: [1] 5.96 µM | [19] 21.1 µM
not listed: [4] | [13] | [14] | [18]
inactive: all other assays above
